Only some compounds are listed: those with a hit (about 9.2% of all), similar ones and a draw of the others.
ELG1 genotox: qHTS screen for small molecules that induce genotoxicity in human embryonic kidney (HEK293T) cells expressing luciferase-tagged ELG1. HEK293T ELG1-luciferase reporter, luminescence, 16 h. Potency, µM (highest dose often 46 µM), for the others: at the highest dose activity change, positive = activation, hits mostly activators. 1.3% of 330,000 active; further: % of control where 0% means no effect; nearly all actives have a fitted effect of over 60% in size
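Genotoxicity was scored as increased ELG1-luciferase reporter signal, measured by ONE-Glo luminescence (30 min, room temperature). Compound or vehicle exposure of the HEK293T reporter cells lasted 16 hr at 37°C.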
SMN2 splice enh: qHTS Assay for Enhancers of SMN2 Splice Variant Expression. HEK293 SMN2-luciferase splicing reporter, luminescence, 30-36 h. Potency, µM (highest dose often 46.1 µM), without a hit: at the highest dose activity change, positive = activation, usual class: activators. 2.8% of 210,000 active; further: % of control where 0% means no effect; nearly all actives have a fitted effect of over 55% in size
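HEK293 cells carry an SMN2 […]–luciferase reporter in which exon 7 inclusion puts luciferase in frame. Cells were plated 10-12 h before compound addition, then incubated 30-36 h at 37C. ONE-Glo luminescence was read; sodium butyrate at 4.5 mM final served as control.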
FLuc modulator: qHTS profiling assay for firefly luciferase inhibitor/activator using purifed enzyme and Km concentrations of substrates (counterscreen for miR-21 project); purified FLuc, Km substrates, luminescence inhibition; Potency, µM (series often up to 57.5 µM), without a hit: at the highest dose activity change, negative = inhibition, hits mostly inhibitors; 6.9% of 360,000 active;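 further: plate controls were vehicle for no effect and reference inhibitor for full effect; nearly all actives have a fitted effect of over 55% in size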
Target sequence (P08659 whole entry, looked up): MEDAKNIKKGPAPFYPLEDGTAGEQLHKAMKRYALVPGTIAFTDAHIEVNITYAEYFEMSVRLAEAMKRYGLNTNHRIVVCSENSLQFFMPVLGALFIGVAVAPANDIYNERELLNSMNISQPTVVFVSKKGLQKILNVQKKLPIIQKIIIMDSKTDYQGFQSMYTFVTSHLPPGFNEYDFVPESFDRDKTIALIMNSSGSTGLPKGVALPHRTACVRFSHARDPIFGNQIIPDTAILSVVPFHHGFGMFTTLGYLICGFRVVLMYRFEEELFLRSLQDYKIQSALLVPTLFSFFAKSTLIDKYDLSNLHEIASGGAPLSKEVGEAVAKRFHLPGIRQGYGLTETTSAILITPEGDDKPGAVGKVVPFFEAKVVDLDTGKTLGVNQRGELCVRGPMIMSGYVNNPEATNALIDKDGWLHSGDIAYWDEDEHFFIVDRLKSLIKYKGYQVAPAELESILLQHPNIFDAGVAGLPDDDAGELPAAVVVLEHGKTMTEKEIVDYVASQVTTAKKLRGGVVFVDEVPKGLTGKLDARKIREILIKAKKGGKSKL
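Biochemical qHTS of compounds, final roughly 60 µM downward over six points, against 10 nM purified firefly luciferase using Km concentrations of substrates (10 uM D-luciferin, 10 uM ATP) in Tris acetate pH 7.5 buffer; luminescence output.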
ELG1 DNA repair: qHTS screen for small molecules that inhibit ELG1-dependent DNA repair in human embryonic kidney (HEK293T) cells expressing luciferase-tagged ELG1; Potency, µM (titrated, usually from 46.1 µM), for inactives: at the top dose activity change, negative = inhibition, most hits filed as inhibitors; HEK293T ELG1-luciferase reporter, luminescence, 16 h; DNA damage induced by 5-fluorouridine; 2.3% of 330,000 active; further: on the % scale 0 is the no-effect control and ±100 the full control effect; nearly all actives have a fitted effect of over 55% in size
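Reporter activity after DNA damage by 5-fluorouridine is monitored. Compound-treated cells incubate 16 hr at 37 °C, then ONE-Glo is added for 30 min before luminescence reading.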
Rab9 prom act: qHTS Assay for Rab9 Promoter Activators; Huh7 Rab9 promoter-luciferase reporter, luminescence, 24 h; 2.8% of 320,000 active; Potency, µM (highest dose often 9.22 µM), for the others: at the highest dose activation, negative = inhibition, most hits filed as activators; further: % of control where 0% means no effect; nearly all actives have a fitted effect of over 60% in size
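Cell-based reporter: Huh7 stable for Rab9 promoter-driven luciferase, plated in reduced-serum medium with 10% FBS at 1500 cells/well, compound-treated 24 h at 37 °C, luminescence read after 10 min reagent.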
NPC1 prom act: qHTS Assay for NPC1 Promoter Activators; Huh7 NPC1 promoter luciferase reporter, 24 h; 2.4% of 320,000 active; Potency, µM (titrated, usually from 9.22 µM), for inactives: at the highest dose activation, most hits filed as activators; further: % of control where 0% means no effect; nearly all actives have a fitted effect of over 60% in size
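NPC1 promoter–luciferase Huh7 cells; 24 h compound; luminescence.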
* hit, by the source's call; [ ] = dose if it differs, or a comment. The call rests on the fitted dose curve; in most records, active means well fitted curve in the direction sought with a large enough effect; inconclusive means small, poorly fitted or top-dose-only effect, or another doubt; inactive means no such curve, though single readings can be large; an effect the other way counts as inactive or inconclusive. Potency means the concentration at half of the fitted maximal effect.

For CSc1ncc(OCc2ccccc2)c(=O)[nH]1 the results were ELG1 genotox 4.4%, FLuc modulator -9.2%, ELG1 DNA repair 8.6%, Rab9 prom act -3.8% and NPC1 prom act 3.9%.
For Cc1ccc2nc(Nc3nc(=O)c4ccccc4n3C)nc(C)c2c1 the results were ELG1 genotox -3.7%, SMN2 splice enh 5.4%, FLuc modulator 2.13µM*, ELG1 DNA repair 16.3%, Rab9 prom act 11.1% and NPC1 prom act 9.6%.
Cc1ccc2nc(-c3cccnc3SCC(=O)N3c4ccccc4CC3C)[nH]c2c1 (configuration not stated) was read as ELG1 genotox inconclusive, SMN2 splice enh 14.1µM*, FLuc modulator 5.36µM*, ELG1 DNA repair inconclusive, Rab9 prom act inconclusive and NPC1 prom act inconclusive.
For COc1cc(-c2nc(-c3ccc(C)nc3OC)no2)cc(OC)c1OC the results were ELG1 genotox -1.1%, SMN2 splice enh 9.2%, FLuc modulator -0.9%, ELG1 DNA repair -4.8%, Rab9 prom act 13.4% and NPC1 prom act -2.4%.
For CCC(=O)NCCc1nc2cc(NC(=O)c3ccccc3OC)ccc2n1C the results were ELG1 genotox inconclusive, FLuc modulator 21.3µM*, ELG1 DNA repair inconclusive, Rab9 prom act 28.8% and NPC1 prom act 23.3%.
For COc1ccc(CCC(=O)Nc2sccc2C#N)cc1 the results were ELG1 genotox 6.51µM*, SMN2 splice enh 15.8µM*, FLuc modulator 16.9µM*, ELG1 DNA repair inconclusive, Rab9 prom act 2µM* and NPC1 prom act 3.98µM*.
Screening COc1ccc(N=Nc2ccc(O)c3ncccc23)cc1 returned ELG1 genotox 4.61µM*, FLuc modulator -14.0%, ELG1 DNA repair 2.4%, Rab9 prom act -32.6% and NPC1 prom act -5.5%.
For Cn1cccc1/C=N/NC(=O)c1sc2ccccc2c1Cl the results were ELG1 genotox 14.3%, SMN2 splice enh 0.0%, FLuc modulator 2.69µM*, ELG1 DNA repair inconclusive, Rab9 prom act inconclusive and NPC1 prom act inconclusive.
CC(=O)c1cccc(NC(=O)CSc2ncc(C(=O)Nc3ccccc3)c(=O)n2C)c1 was read as ELG1 genotox 1.3%, FLuc modulator -12.0%, ELG1 DNA repair inconclusive, Rab9 prom act 2.7% and NPC1 prom act 0.9%.
Screening COc1ccccc1C(=O)Nc1cccc(OCc2cc(=O)n3c4c(sc3n2)CCCC4)c1 returned SMN2 splice enh 12.6% and FLuc modulator 6.01µM*.
`CCOC(=O)C1=CC[C@@H](c2ccccc2Cl)N(S(=O)(=O)c2ccc(C)cc2)[C@H]1C(=O)OCC` gave ELG1 genotox -4.8%, FLuc modulator -2.0%, ELG1 DNA repair -27.2%, Rab9 prom act 2.4% and NPC1 prom act 0.5%.
COc1ccc(/C=C2\CCCc3c2nc2ccccc2c3C(=O)OCC(=O)c2c(N)n(C)c(=O)n(C)c2=O)cc1 was read as ELG1 genotox -6.7%, SMN2 splice enh -16.3%, FLuc modulator -2.2%, ELG1 DNA repair 3.26µM*, Rab9 prom act 0.3% and NPC1 prom act -0.4%.
Screening CC(=O)c1ccc(S(=O)(=O)N2CCCC(N(C)CCc3ccccn3)C2)cc1 (configuration not stated) returned ELG1 genotox 0.7%, FLuc modulator 2.2%, ELG1 DNA repair 2.9%, Rab9 prom act -0.2% and NPC1 prom act -2.5%.
`CC(C)Nc1ncnc2c1cnn2-c1ccccc1` gave ELG1 genotox inconclusive, SMN2 splice enh 0.631µM*, FLuc modulator 2.39µM*, ELG1 DNA repair inconclusive, Rab9 prom act 0.355µM* and NPC1 prom act 1.41µM*.
For Cc1ccc(Cl)c2c1NC(=O)C2=O the results were ELG1 genotox 3.7% and ELG1 DNA repair inconclusive.
Screening COC(=O)c1ccc(C2c3c(oc4ccccc4c3=O)C(=O)N2c2nc(C)c(C(=O)OC)s2)cc1 (configuration not stated) returned SMN2 splice enh 11.9% and FLuc modulator -9.0%.
`COc1ccc(-n2c(SCC(=O)Nc3cccc(C(=O)O)c3)nnc2-c2ccco2)cc1` gave ELG1 genotox -1.3%, FLuc modulator 1.6%, ELG1 DNA repair -16.3%, Rab9 prom act -2.0% and NPC1 prom act -0.1%.
Screening Fc1ccc(-n2nnc(-c3cccnc3Cl)n2)cc1 returned ELG1 genotox 5.8µM*, FLuc modulator 2.39µM*, ELG1 DNA repair inconclusive, Rab9 prom act 0.355µM* and NPC1 prom act 1.58µM*.
Screening CCN(CC)C(=O)CSc1nc2ccccc2c(=O)n1Cc1ccco1 returned FLuc modulator -2.9%.
`c1ccc(CNc2ccc3c(c2)ncn3C2CCCCC2)nc1` gave ELG1 genotox 11.3%, SMN2 splice enh 27.6%, FLuc modulator 13.5µM*, ELG1 DNA repair inconclusive, Rab9 prom act inconclusive and NPC1 prom act inconclusive.
For c1ccc(-c2nnc(SCc3nc4ccccc4[nH]3)n2Cc2ccco2)cc1 the results were ELG1 genotox -0.8%, SMN2 splice enh -14.5%, FLuc modulator -3.4%, ELG1 DNA repair 20.6µM*, Rab9 prom act 5.9% and NPC1 prom act -1.9%.
COC(=O)c1ccc(CSc2nccn2C)cc1 was read as ELG1 genotox 13µM*, SMN2 splice enh 11.2µM*, FLuc modulator inconclusive, ELG1 DNA repair inconclusive, Rab9 prom act 18.1% and NPC1 prom act 18.4%.
For COc1ccc(CCNC(=O)C2CCN(S(=O)(=O)c3c(C)noc3/C=C/c3ccc(C)cc3)CC2)cc1OC the results were FLuc modulator -2.3%.
Screening Cc1c(CC(=O)NCCC(=O)O)c(=O)oc2cc3occ(-c4ccccc4)c3cc12 returned ELG1 genotox 1.5%, FLuc modulator 15.1µM*, ELG1 DNA repair 23.5%, Rab9 prom act 7.0% and NPC1 prom act -2.0%.
For CCOC(=O)/C(C#N)=C\c1ccc(OCC(=O)Nc2ccc(C)cc2C)c(OC)c1 the results were ELG1 genotox -0.8%, SMN2 splice enh 4.7%, FLuc modulator 0.0%, ELG1 DNA repair -2.9%, Rab9 prom act -1.2% and NPC1 prom act 1.7%.
